Experimental data as given in the supplement of paper PMC8387472.

How the values were obtained:
Test in all cases: fraction of microhomology deletions among edited reads; higher = more MH deletions
Settings in all cases: mESC; 2uM; 72 h treatment, harvest day 5
Rifapentine = compound: CO[C@H]1/C=C/O[C@@]2(C)Oc3c(C)c(O)c4c(O)c(c(/C=N/N5CCN(C6CCCC6)CC5)c(O)c4c3C2=O)NC(=O)/C(C)=C\C=C\[C@H](C)[C@H](O)[C@@H](C)[C@@H](O)[C@@H](C)[C@H](OC(C)=O)[C@@H]1C [Rifapentine]
[1] = compound: COc1ccccc1-c1cc(Nc2cccc(CS(N)(=O)=O)c2)ncn1
[2] = compound: C[C@@H]1CN(CC(=O)Nc2ccc3c(c2)Cc2cccc(-c4cc(=O)cc(N5CCOCC5)o4)c2S3)C[C@H](C)O1
[3] = compound: Cc1cc(C)nc(SCC(=O)Nc2ncc(Cc3cccc4ccccc34)s2)n1
[4] = compound: Cc1cccc(CC(=O)N2CCc3c2ccc(-c2cn(C)c4ncnc(N)c24)c3F)n1
[5] = compound: NC(=O)c1ccc2nc(-c3ccc(Oc4ccc(Cl)cc4)cc3)[nH]c2c1 [Chk 2 inhibitor II (BML-277)]
Tucidinostat (Chidamide) = compound: Nc1cc(F)ccc1NC(=O)c1ccc(CNC(=O)/C=C/c2cccnc2)cc1 [Tucidinostat (Chidamide)]
Pemetrexed = compound: Nc1nc2[nH]cc(CCc3ccc(C(=O)N[C@@H](CCC(=O)O)C(=O)O)cc3)c2c(=O)[nH]1 [Pemetrexed]
[6] = compound: Nc1ncnc2c1c(-c1cnc3[nH]ccc3c1)nn2C1CCCC1
[7] = compound: O=C(c1cccc(Cl)c1F)N1CCN(Cc2cccc(Nc3nccs3)n2)CC1

Target | fraction of microhomology deletions among edited reads (Rifapentine) | fraction of microhomology deletions among edited reads [1] | fraction of microhomology deletions among edited reads [2] | fraction of microhomology deletions among edited reads [3] | fraction of microhomology deletions among edited reads [4] | fraction of microhomology deletions among edited reads [5] | fraction of microhomology deletions among edited reads (Tucidinostat (Chidamide)) | fraction of microhomology deletions among edited reads (Pemetrexed) | fraction of microhomology deletions among edited reads [6] | fraction of microhomology deletions among edited reads [7]
5.0 (DMSO control at this site: 1-bp insertion 0.214, MH deletion 0.567, edited 0.105) CGCTGACCCGAGACCTACGCGAACCGAAATCGGCGACCGGTGCGCAAGCAGGGCTGGCGTC | 0.578 | 0.519 | 0.353 | 0.571 | 0.568 | 0.58 | 0.526 | 0.565 | 0.512 | 0.537
23.0 AGAACAAAGCGCTCATATAACGATATGGGGGGTTATGGGGGGTTGAATTGCTTCAGCACGA | – | – | – | – | – | – | – | – | – | 0.856
1.0 (DMSO control at this site: 1-bp insertion 0.521, MH deletion 0.323, edited 0.141) GTGTCACAGTGCACGAGTGACGGGATAATGTGCTGACAGGTAATTGATAGGCTTCCAACTT | 0.256 | 0.224 | 0.0962 | 0.248 | 0.227 | 0.243 | 0.215 | 0.342 | 0.163 | 0.209
7.0 (DMSO control at this site: 1-bp insertion 0.128, MH deletion 0.374, edited 0.098) TACTCAACCGAGACCTACGCGAACCGAAATCGTATGCCGGTGCGCAAGCAGGGCTGGCGTC | 0.414 | 0.393 | 0.324 | 0.45 | 0.441 | 0.38 | 0.427 | 0.536 | 0.425 | 0.394
15.0 GCGCCTCCAATGACCCAGTGGGATCCTACTCCATAATGGGATCCTGGGGATTCCTCGCTCC | 0.426 | – | – | 0.39 | – | – | 0.289 | – | – | –
21.0 CGATTGAGAGTCAAACGGGCCAGAAAACTCCGGGAACGGGCCAGAAAACTCCGGGGCATGG | 0.216 | 0.183 | 0.0533 | 0.176 | – | 0.226 | 0.127 | 0.186 | 0.144 | –
0.0 (DMSO control at this site: 1-bp insertion 0.463, MH deletion 0.339, edited 0.14) AGGATTACCGAGACCTACGCGAACCGAAATCGCTGTCCGGTGCGCAAGCAGGGCTGGCGTC | 0.37 | 0.294 | 0.108 | 0.304 | 0.291 | 0.331 | 0.275 | 0.346 | 0.23 | 0.201
46.0 TTAAGAGCAATGTTCACGCAACTTGAAATTATATCTGTGGTCTTCAAATTGTCTTTTGTCA | 0.417 | – | – | – | – | – | 0.327 | 0.431 | 0.497 | –
38.0 (DMSO control at this site: 1-bp insertion 0.063, MH deletion 0.487, edited 0.17) GGGCTGGGTGCTAAAATGAGGAGCTCCAAGAAGACTGAGGTGAACCTGGAGGCCCCTGAGC | 0.507 | 0.46 | 0.441 | 0.483 | 0.495 | 0.495 | 0.458 | 0.548 | 0.432 | 0.439
32.0 (DMSO control at this site: 1-bp insertion 0.03, MH deletion 0.85, edited 0.898) AGAAGTCCAGGATCAGGGGGACTGGGGTCGGGAGGGTGGGGCAGGAAGGAAGCCAGAATCA | 0.91 | 0.93 | 0.896 | 0.908 | 0.897 | 0.918 | 0.904 | 0.928 | 0.886 | 0.926
22.0 (DMSO control at this site: 1-bp insertion 0.573, MH deletion 0.229, edited 0.045) CTGATGGTTGAAGGATTTAGCCGGGGTCCTAGACGCCGGGGTCCTAGACGAAAGGGCCACG | 0.142 | 0.163 | 0.0591 | 0.188 | 0.0873 | 0.201 | 0.209 | 0.267 | – | 0.0524
8.0 GCATGCGTGTTTTGGGACAATGTAGTATACATTTGGGAGGCTCTCAGCTTTTCCCAATAAA | – | – | – | 0.0765 | – | – | 0.0826 | 0.127 | 0.0866 | –
31.0 (DMSO control at this site: 1-bp insertion 0.315, MH deletion 0.329, edited 0.026) ACCTCCACAGGCTGGGTGGCCCGGAGGCTGGGCGGCCCGGAGGCTGGGCTGGGCGAGTATC | 0.467 | 0.487 | – | 0.512 | – | – | 0.459 | 0.605 | 0.333 | 0.391
17.0 (DMSO control at this site: 1-bp insertion 0.112, MH deletion 0.348, edited 0.058) CCATAGCGCGATAAATATGACGGCTCATCCTGTATGACGGCTCATCCTGTATCAACTGTCC | 0.43 | 0.378 | 0.243 | 0.444 | 0.409 | 0.35 | 0.38 | 0.474 | 0.39 | 0.409
18.0 (DMSO control at this site: 1-bp insertion 0.114, MH deletion 0.789, edited 0.094) GCGCAAGTGCATAAGTTTTTCTTAAGGCGTGCCTTTAAGGCGTGCCTTTGTCGGTCCTGGA | 0.805 | 0.779 | 0.683 | 0.791 | 0.755 | 0.812 | 0.797 | 0.78 | 0.768 | 0.777
39.0 (DMSO control at this site: 1-bp insertion 0.328, MH deletion 0.371, edited 0.204) CTGCACAGTCACTTAGGATAGGAGAAGATGATGTATAGGGTTTAGTGGGAGATGTTGCAAG | 0.414 | 0.303 | 0.105 | 0.361 | 0.372 | 0.372 | 0.287 | 0.407 | 0.286 | 0.32
28.0 (DMSO control at this site: 1-bp insertion 0.035, MH deletion 0.77, edited 0.142) TGGTTCTTCCTTTGTAGAGAGTGTTCATCTGGGAATCTGGGACTTGGATGAGACAATCATT | 0.794 | 0.755 | 0.768 | 0.777 | 0.747 | 0.768 | 0.739 | 0.737 | 0.748 | 0.76
16.0 (DMSO control at this site: 1-bp insertion 0.172, MH deletion 0.29, edited 0.05) CGGACTGCACACATGGGTAGGATCGTGCACGCGAGGTAGGATCGTGCACGCGAAGTTATTC | 0.319 | 0.282 | 0.12 | 0.275 | 0.281 | 0.254 | 0.302 | 0.279 | 0.198 | 0.256
19.0 (DMSO control at this site: 1-bp insertion 0.121, MH deletion 0.101, edited 0.057) TCTGCAGGGGTCGGAACCCGGGGGCTAGGGCTATCCCGGGGGCTAGGGCTATTAGCGAACC | 0.243 | 0.149 | 0.0547 | 0.209 | 0.212 | 0.207 | 0.188 | 0.187 | 0.202 | 0.177
29.0 (DMSO control at this site: 1-bp insertion 0.084, MH deletion 0.745, edited 0.133) TTGATGAACTTCCTCTTCTTCTCATGTCTCCGGTCTCCGGTAGGCCACGTGCATGGCCACT | 0.751 | 0.667 | 0.482 | 0.692 | 0.702 | 0.741 | 0.686 | 0.691 | 0.696 | 0.662
